# Measured values reported in ChEMBL document CHEMBL4808148, “HDAC6 screening dataset using tau-based substrate in an enzymatic assay yields selective inhibitors and activators” (2021).
# Among all 5,600 compounds or so, about 150 (2.7%) showed an effect of 50% or more. For the sample, strong results were picked, then their nearest neighbours and some compounds at random.
# How the values were obtained:
# [1] = target: T1, Protein deacetylase HDAC6 (Homo sapiens) (UniProt Q9UBN7); conditions: at 10 µM
# T1 sequence (whole entry): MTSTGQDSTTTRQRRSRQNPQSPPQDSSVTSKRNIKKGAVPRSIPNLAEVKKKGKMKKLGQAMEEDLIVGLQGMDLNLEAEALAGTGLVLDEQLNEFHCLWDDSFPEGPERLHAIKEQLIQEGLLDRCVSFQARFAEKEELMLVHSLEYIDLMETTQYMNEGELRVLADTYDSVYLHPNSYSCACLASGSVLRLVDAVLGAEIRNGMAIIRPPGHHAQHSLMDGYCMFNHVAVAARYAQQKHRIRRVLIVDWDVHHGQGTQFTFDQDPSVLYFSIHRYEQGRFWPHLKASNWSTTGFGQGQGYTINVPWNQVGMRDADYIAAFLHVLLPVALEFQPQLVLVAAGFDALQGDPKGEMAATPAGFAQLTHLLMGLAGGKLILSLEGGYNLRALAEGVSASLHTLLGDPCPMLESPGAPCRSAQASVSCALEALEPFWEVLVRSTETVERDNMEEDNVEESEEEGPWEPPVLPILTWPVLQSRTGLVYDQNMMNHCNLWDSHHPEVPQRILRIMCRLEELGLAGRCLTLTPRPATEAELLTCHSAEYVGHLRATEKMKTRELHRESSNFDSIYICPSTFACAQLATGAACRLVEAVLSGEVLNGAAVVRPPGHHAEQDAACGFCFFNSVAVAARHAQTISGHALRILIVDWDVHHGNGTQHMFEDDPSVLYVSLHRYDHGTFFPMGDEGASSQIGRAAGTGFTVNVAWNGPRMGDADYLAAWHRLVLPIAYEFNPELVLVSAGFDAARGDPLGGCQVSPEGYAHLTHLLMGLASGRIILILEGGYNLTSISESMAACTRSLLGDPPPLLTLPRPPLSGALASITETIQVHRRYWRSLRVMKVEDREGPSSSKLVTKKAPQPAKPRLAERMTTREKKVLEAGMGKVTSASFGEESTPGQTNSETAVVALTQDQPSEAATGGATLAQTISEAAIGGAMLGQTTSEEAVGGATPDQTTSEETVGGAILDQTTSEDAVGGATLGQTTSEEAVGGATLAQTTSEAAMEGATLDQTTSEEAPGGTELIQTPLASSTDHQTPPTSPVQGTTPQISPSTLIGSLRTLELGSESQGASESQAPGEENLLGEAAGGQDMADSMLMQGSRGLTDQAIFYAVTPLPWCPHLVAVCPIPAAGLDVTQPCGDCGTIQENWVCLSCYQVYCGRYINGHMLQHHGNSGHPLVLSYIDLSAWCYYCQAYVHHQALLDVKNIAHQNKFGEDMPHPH
# [2] = target: Protein deacetylase HDAC6 (Homo sapiens) (UniProt Q9UBN7); conditions: at 10 µM; remark: listed apart in the source
Compound,inhibition [1],inhibition [2]
O=C(Nc1cccc2c(=O)cc(-c3nnn[nH]3)oc12)c1ccc(OCCCCc2ccccc2)cc1,2.83%,
O=C(O)c1ccc2nc(-c3cc(Cl)cc(Cl)c3)oc2c1,99.2%,
CC(=O)N(OCc1ccccc1)[C@@H]1c2cc(C#N)ccc2OC(C)(C)[C@H]1O,0.48%,
O[C@H]1CC[C@H](Nc2ncc3nc(Nc4c(F)cc(F)cc4F)n([C@H]4CCOC4)c3n2)CC1,-4.44%,
Clc1cccc(Cl)c1CSc1nnc(-c2cnccn2)s1,5.02%,
O=c1cc(N2CCN(c3cccc(C(F)(F)F)c3)CC2)[nH]c(=O)n1C1CCCCC1,-1.42%,
COc1ccc(-c2cc(=O)c3c(OC)c(OC)c(OC)c(OC)c3o2)cc1OC,-7.64%,
N#CCNC(=O)c1ccc(-c2ccnc(Nc3ccc(N4CCOCC4)cc3)n2)cc1,-5.68%,
CN1CCC(NC(=O)c2cc(-c3c(O)cc(O)cc3Oc3ccc([N+](=O)[O-])cc3)on2)CC1,-7.8%,
O=C(Nc1ccc(F)cc1)N1CCc2ccccc2C1c1ccc(C(F)(F)F)cc1 (configuration not stated),-5.96%,
N=C(N)c1ccc(/N=N/Nc2ccc(C(=N)N)cc2)cc1,-8.86%,
NC(=O)c1ccc2[nH]ccc2c1,-7.83%,
CCCCOc1ccc(C(=O)Nc2ccc(F)cc2F)cc1,49%,
Nc1ccc(S(=O)(=O)Nc2ccccn2)cc1,2.21%,
O=C(O)COc1ccc(/C=C2\SC(=O)NC2=O)cc1,95%,
O=C(c1ccccc1)c1ccc2n1CCC2C(=O)O (configuration not stated),75.8%,
CNC(=O)O[C@H]1COc2ccc(N3CCN(C4COC4)CC3)cc2[C@@H]1NC(=O)c1ccc(F)cc1,-3.83%,
COc1ccc(/C=C\c2cc(OC)c(OC)c(OC)c2)cc1O,-2.33%,
COc1cc2c(c(OC)c1OC)-c1c(cc3c(c1OC)OCO3)C[C@@H](C)[C@@H](C)C2,-5.94%,
CC(C(=O)O)c1ccc2c(c1)CC(=O)c1ccccc1S2 (configuration not stated),-3.15%,
CC1(C)CCC(C)(C)c2cc(NC(=O)c3ccc(C(=O)O)cc3)ccc21,-2.96%,
CCCOCCn1c(=O)c(N2CCN(CCO)CC2)nc2cnc(-c3ccc(OC)nc3)cc21,2%,

Compound,inhibition [1],inhibition [2]
O=C(/C=C/c1ccc(O)cc1)c1ccc(O)cc1O,99.7%,
COc1ccc(C(=O)C2CCN(CC(=O)N(Cc3nc4c(c(=O)[nH]3)COCC4)CC3CC3)CC2)cc1,-1.1%,
CC[C@H](CC[C@@H](C)[C@H]1CC[C@H]2[C@@H]3CC=C4C[C@@H](O[C@@H]5O[C@H](CO)[C@@H](O)[C@H](O)[C@H]5O)CC[C@]4(C)[C@H]3CC[C@]12C)C(C)C,2.47%,
O=C(/C=C/c1ccc(O)c(O)c1)OCCc1ccccc1,13.8%,
"BISMUTH SUBGALLATE, CHEMBL1592101",,-3.52%
Nc1ncccc1-c1nc2ccc(-c3ccccc3)nc2n1-c1ccc(C2(N)CCC2)cc1,0.11%,
O=C(O)CN1C(=O)c2cccc3cccc(c23)C1=O,5.8%,
COC(=O)[C@H](Cc1cccc(C(=N)N)c1)[C@@H](C)NC(=O)c1ccc(-c2cc[n+]([O-])cc2)cc1,-6.46%,
O=C(O)/C=C\c1c[nH]cn1,-0.7%,
O=C(/C=C/c1ccccc1)NC(NC(=S)Nc1ccc(Cl)cc1)C(Cl)(Cl)Cl (configuration not stated),-0.27%,
C[C@H](N)C(=O)O,-3.75%,
COc1cc(NC(=O)c2ccc(-c3ccc(Cl)cc3)o2)cc(OC)c1,4.45%,
COc1cc2nc(N3CCN(C(=O)COc4c(OC)cccc4C(C)C)CC3)nc(N)c2cc1OC,4.56%,
COc1cccc(N2CCN(C3=Nc4c(F)cccc4[C@H](CC(=O)O)N3c3cc(C(F)(F)F)ccc3OC)CC2)c1,-7.43%,
CN1C(=O)N[C@H](Cc2c[nH]c3c(Cl)cccc23)C1=O,2.4%,
NC(=O)CCCCn1ccc(/N=C(\N)NCC(F)(F)F)n1,-7.78%,
Cc1nc(N)sc1-c1ccnc(Nc2ccc(N3CCOCC3)cc2)n1,71.7%,
CSC1SC[C@H]2C(=O)N(C)[C@@H](C(C)C)C(=O)OC[C@@H](NC(=O)c3cnc4ccccc4n3)C(=O)N[C@@H](C)C(=O)N(C)[C@@H]1C(=O)N(C)[C@@H](C(C)C)C(=O)OC[C@@H](NC(=O)c1cnc3ccccc3n1)C(=O)N[C@@H](C)C(=O)N2C (some centres not stated),-2.22%,
CCC(C(=O)O)c1ccc(CC(C)C)cc1 (configuration not stated),5.56%,
CN(C)C/C=C/C(=O)Nc1ccc(C(=O)Nc2cccc(Nc3ncc(Cl)c(-c4c[nH]c5ccccc45)n3)c2)cc1,-4.86%,
Oc1cc(O)cc(/C=C/c2ccc(O)c(O)c2)c1,74%,
OC[C@H]1NCC[C@@H](O)[C@@H]1O,-1.49%,

Compound,inhibition [1],inhibition [2]
Cn1c(NCCN(CCO)CCCc2ccc([N+](=O)[O-])cc2)cc(=O)n(C)c1=O,-7.89%,
CN[C@H](CC(C)C)C(=O)N[C@H]1C(=O)N[C@@H](CC(N)=O)C(=O)N[C@H]2C(=O)N[C@H]3C(=O)N[C@H](C(=O)N[C@H](C(=O)O)c4cc(O)cc(O)c4-c4cc3ccc4O)[C@H](O[C@H]3C[C@](C)(N)[C@@H](O)[C@H](C)O3)c3ccc(c(Cl)c3)Oc3cc2cc(c3O[C@@H]2O[C@H](CO)[C@@H](O)[C@H](O)[C@H]2O[C@H]2C[C@](C)(NCc3ccc(-c4ccc(Cl)cc4)cc3)[C@@H](O)[C@H](C)O2)Oc2ccc(cc2Cl)[C@H]1O,0.32%,
O=C(CN1CCN(Cc2ccc3c(c2)OCO3)CC1)N1c2ccccc2Sc2ccccc21,4.21%,
CC(C)(CC(=O)N1CCCC1)NCC(=O)N1C[C@@H](F)C[C@H]1C#N,1.6%,
Cc1ccc(S(=O)(=O)NCc2ccccc2)cc1,-1.3%,
O=C(Nc1ccccc1)c1cc([N+](=O)[O-])ccc1Cl,-4.52%,
C[C@@H]1O[C@@]2(CS1)CN1CCC2CC1.C[C@H]1O[C@]2(CS1)CN1CCC2CC1,-5.94%,
O=c1ccc2c(OCCCCOc3ccccc3)c3ccoc3cc2o1,-4.23%,
CCCCOc1ccc(CC(=O)NO)cc1,75.5%,
O=C(CCNNC(=O)c1ccncc1)NCc1ccccc1,-3.21%,
O=S(=O)(O)CC(S)CS (configuration not stated),2.52%,
COc1ccc(/C=C/C(=O)/C=C(O)/C=C/c2ccc(OC)c(OC)c2)cc1OC,4.07%,
COc1cc2c(cc1OC)-c1c(C)c3ccc(OC)c(OC)c3c[n+]1CC2,-0.34%,
Cc1ccc(-c2ccc(F)cc2COc2ccc(CCC(=O)O)cc2)cc1,2.57%,
N=C(N)Nc1ccc(Cl)cc1,0.23%,
CC(=O)/N=c1/sc(S(N)(=O)=O)nn1C,0.67%,
CCN1C(C)(C)CC(Oc2ccc(C(=O)Nc3ccc(NC(=O)Nc4cc(C(C)(C)C)on4)cc3)nc2)CC1(C)C,8.01%,
O=C1Nc2cc(Br)ccc2/C1=C1/Nc2ccccc2/C1=N\O,2.55%,
O=c1c(-c2ccc(O)cc2)coc2cc(O)ccc12,76%,
O=C(O)c1cc([N+](=O)[O-])ccc1NCCCc1ccccc1,52.3%,
CCCCCCCCCCCCCCCC(=O)OC[C@H](COP(=O)([O-])OCC[N+](C)(C)C)OC(=O)CCCCCCCCCCCCCCC,-0.71%,
Nc1nncs1,60.9%,

Compound,inhibition [1],inhibition [2]
O[C@H]1CC[C@H](Nc2nc(-c3ccccc3)nc3[nH]ccc23)CC1,2.15%,
Cc1cccc(-c2n[nH]cc2-c2ccc3ncccc3n2)n1,-0.98%,
O=C(O)c1ccccc1Nc1ccc(CCc2ccc(Cl)c(Cl)c2)cc1,-6.85%,
CCN1C(=O)CNc2ncc(-c3ccc(-c4nc[nH]n4)nc3C)nc21,0.29%,
CNC(=O)c1cc2c(cn1)[nH]c1ccccc12,15.7%,
CCN(CC)c1ccc(C(=C2C=CC(=[N+](CC)CC)C=C2)c2ccccc2)cc1,58.6%,
O=C(Nc1ccc(S(=O)(=O)Nc2nccs2)cc1)C(c1ccccc1)c1ccccc1,-1.03%,
O=C(Nc1ccc([N+](=O)[O-])cc1O)Nc1ccccc1Br,61.6%,
Cc1cc(N2CCOCC2)ccc1Nc1nc(NC2CCCCC2)c2nc[nH]c2n1,-0.21%,
COc1ccccc1C(=O)Nc1cccc(NC(=O)c2cccc(C)c2)c1,8.47%,
CN[C@@H](C)C(=O)N[C@H](C(=O)N1CCC[C@H]1C(=O)Nc1sc(-c2ncco2)nc1-c1ccccc1)C1CCCCC1,-6.76%,
O=C(/C=C/c1ccc(O)c(O)c1)c1ccc(O)cc1O,99.2%,
CN(C)c1ccc(/C=C2\C(=O)Nc3ccccc32)cc1,96.3%,
O=c1[nH]cnc2ccccc12,-1.07%,
Cc1cc(NC(=O)NCCN2CCC(O)(Cc3ccccc3)CC2)c2ccccc2n1,-3.32%,
O=C1N=C(NCc2cccs2)S/C1=C\c1ccc2ncccc2c1,13.2%,
COC(=O)CC1CC(c2ccc(O)cc2)=NO1 (configuration not stated),68.8%,
O=C(O)/C=C/c1ccc(O)cc1,-0.48%,
OC(CN1CCNCC1)Cn1c2ccc(Br)cc2c2cc(Br)ccc21 (configuration not stated),-4.75%,
CCCCCCCCCCCCCCCC(=O)NCCO,-0.28%,
COC(=O)c1ccc(O)cc1,11.4%,
Cc1ccccc1/N=N/c1ccc(/N=N/c2c(O)ccc3ccccc23)c(C)c1,0.88%,

Compound,inhibition [1],inhibition [2]
CS(=O)(=O)N(Cc1ccco1)CC(O)Cn1c2ccccc2c2ccccc21 (configuration not stated),-5.79%,
COC(=O)c1ccccc1NC(=O)c1ccc(F)cc1,0.65%,
"hemin, CHEMBL5308479",,13.1%
O=C(O)/C=C/c1ccc(O)c(O)c1,-0.33%,
C[C@H](C[C@H](N)C(=O)O)C(=O)O,2.11%,
O=c1cc(-c2ccccc2)oc2cc(O)c(O)c(O)c12,75.1%,
COc1c(C)cnc(Cn2cc(C#CCC(C)(C)O)c3c(Cl)nc(N)nc32)c1C,0.42%,
C[C@H](NC(=O)/C(C#N)=C/c1ccc(O)c(O)c1)c1ccccc1,20.7%,
CCOc1ccc(-c2ccc(Cn3c(CC(C)(C)C(=O)O)c(SC(C)(C)C)c4cc(OCc5ccc(C)cn5)ccc43)cc2)cn1,-4.44%,
O=C(O)c1cccc(-c2noc(-c3ccccc3F)n2)c1,99.8%,
O=C(/C=C/c1cccc(S(=O)(=O)Nc2ccccc2)c1)NO,97.7%,
Clc1ccc2c(N3CCN(CCCN4CCN(c5ccnc6cc(Cl)ccc56)CC4)CC3)ccnc2c1,-8.35%,
O=c1c(O)c(-c2ccc(O)cc2)oc2cc(O)cc(O)c12,47.1%,
NC(=O)c1cccnc1,9.25%,
COc1ccc(C(=O)NCc2ccc(OCCN(C)C)cc2)cc1OC,-3.31%,
C[C@@H]1CC(=O)c2c(ccc3c2C(=O)c2cccc(O)c2C3=O)C1,77.5%,
COc1cc2nc(N3CCN(C(=O)C4CCCO4)CC3)nc(N)c2cc1OC (configuration not stated),79%,
N[C@@H](C(=O)O)c1ccc(O)c(C(=O)O)c1,-2.24%,
NCCNS(=O)(=O)c1ccc(Cl)c2ccncc12,-2.71%,
